Results as given in PubChem BioAssay (NCATS).
Unmarked numbers belong to inactive results. Calls of active or inactive are those of the source. Unless noted, calls follow the shape of the dose curve; as a rule, active = well fitted curve in the direction sought with a large enough effect; inconclusive = small, poorly fitted or top-dose-only effect, or another doubt; inactive = no such curve, though single readings can be large; an effect the other way counts as inactive or inconclusive.

Tests used:
[1] = Cellular Toxicity (caspase-3) H-4-II-E (AID 663); conditions: H-4-II-E rat hepatoma, scaled: DMSO 0%, 100 µM tamoxifen 100%; at 92.2 µM (top of the series);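 also: cells exposed to compound for 16 hr before readout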
In short: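 Luminescence from caspase-cleaved aminoluciferin substrate, read 20 min after reagent addition, reports caspase 3/7 activation in rat H-4-II-E cells after 16 hr compound exposure. Normalized to DMSO (basal) and 100 uM tamoxifen (100%); AC50 from Hill fits.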

[2] = MultiTox-Fluor Cytotoxicity Assay - LYMP1-001 - Dead Cells (AID 946); also: potency is read from the fitted curve at half-maximal effect
In short: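 Seed 2500 LYMP1-001 cells/well, incubate 5 hr at 37 C; add compound, 16 hr at 37 C; add MultiTox-Fluor reagent, 60 min RT; read dead-cell fluorescence Ex/Em=485/520. Normalize to DMSO and 15 uM tetraoctylammonium bromide.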

[3] = MultiTox-Fluor Cytotoxicity Assay - LYMP1-001 - Live Cells (AID 947); also: potency is read from the fitted curve at half-maximal effect
[4] = MultiTox-Fluor Cytotoxicity Assay - LYMP1-002 - Dead Cells (AID 960); also: nearly all actives have a fitted effect of over 60% in size; also: potency is read from the fitted curve at half-maximal effect
In short: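 Acute cytotoxicity in a human lymphoblastoid line is scored as rising dead-cell protease signal after 16 hr exposure at 37 C, measured fluorometrically (485/520).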

[5] = Cell Viability - LYMP2-004 (AID 966); also: potency is read from the fitted curve at half-maximal effect; nearly all actives have a fitted effect of over 65% in size
In short: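 Acute toxicity is scored as a concentration-dependent drop in intracellular ATP, quantified by luciferase luminescence, in human lymphoblastoid cells exposed to compound for 24 hr. AC50 derives from Hill-equation modelling.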

[6] = Cell Viability - LYMP2-013 (AID 970); also: nearly all actives have a fitted effect of over 55% in size; also: potency is read from the fitted curve at half-maximal effect
In short: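 Acute toxicity was measured in human lymphoblastoid cells (2500/well) exposed to compound titrations for 24 hr, with ATP luminescence (CellTiter-Glo) as read-out and AC50 fitted by Hill equation.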

[7] = Cell Viability - LYMP2-002 (AID 977); also: potency is read from the fitted curve at half-maximal effect
In short: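 Luminescent ATP readout (CellTiter-Glo, 30 min room temperature) after 24 h compound exposure at 37 C of a human lymphoblastoid line, 2500 cells/well. AC50 values derived by standard Hill fitting of qHTS concentration-response data.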

[8] = Cell Viability - LYMP2-006 (AID 978); also: nearly all actives have a fitted effect of over 60% in size; also: potency is read from the fitted curve at half-maximal effect
In short: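 In this cytotoxicity screen, the human lymphoblastoid line grew in complete medium with test compounds for 24 hr at 37 C. Cellular ATP served as the viability signal.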

[9] = Cell Viability - LYMP2-014 (AID 983); also: nearly all actives have a fitted effect of over 50% in size; also: potency is read from the fitted curve at half-maximal effect
In short: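 Decrease in intracellular ATP after 24 hr treatment at 37 C, measured by luciferase luminescence, indicated cytotoxicity. Concentration-response data were fitted with the standard Hill equation to give AC50.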

[10] = Cell Viability - LYMP2-022 (AID 987); also: potency is read from the fitted curve at half-maximal effect; nearly all actives have a fitted effect of over 55% in size
In short: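 Acute toxicity in a human lymphoblastoid line is scored as decreased intracellular ATP after 24 hr compound treatment at 37 C. ATP is measured by CellTiter-Glo luminescence; curves are fitted with the Hill equation to give AC50.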

[11] = Cell Viability - LYMP2-024 (AID 988);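 also: potency is read from the fitted curve at half-maximal effect; cells exposed to compound for 24 hr at 37 °C; nearly all actives have a fitted effect of over 60% in size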
In short: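 Acute toxicity is measured as concentration-dependent loss of intracellular ATP in a human lymphoblastoid line treated 24 hours at 37 C. Luciferase luminescence quantifies ATP; AC50 values come from standard Hill-equation modelling.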

[12] = target: Voltage-gated inwardly rectifying potassium channel KCNH2 (Homo sapiens) (UniProt Q12809); assay: qHTS Assay for Small Molecule Inhibitors of the Human hERG Channel Activity (AID 588834);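 also: lower thallium flux fluorescence means stronger hERG block; nearly all actives have a fitted effect of over 50% in size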; also: potency is read from the fitted curve at half-maximal effect
In short: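 Blockade is seen as reduced FluxOR thallium-flux fluorescence in U2OS cells expressing hERG from a BacMam construct, in Opti-MEM with 2% FCS. Concentration-response data fitted to the Hill equation for AC50.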

[13] = qHTS assay for small molecule activators of the p53 signaling pathway (AID 651743; active = well fitted activation curve with a large enough effect in the signal ratio, not every such curve was filed as active; inconclusive = small, poorly fitted or top-dose-only effect, or a change in a side signal; the % refers to the signal ratio; also: potency is read from the fitted curve at half-maximal effect; as to activation: % of control where 0% means no effect); conditions: HCT-116 p53RE-bla, beta-lactamase FRET ratio, 16 h; activation: hits give high values
In short: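 p53RE-bla HCT-116 cells with a stably integrated beta-lactamase reporter under p53 response elements were plated, rested 5 hours at 37 C/5% CO2, then exposed to compounds in DMSO for 16 hours at 37 C. LiveBLAzer B/G FRET substrate was read after 2 hours at room temperature.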

[14] = qHTS assay for small molecule disruptors of the mitochondrial membrane potential - 1 hr assay (AID 651754; calls by dose curve; also: % is scaled to controls: 0 for no effect and ±100 for the full control effect; nearly all actives have a fitted effect of over 35% in size)
In short: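 Steps: seed HepG2 cells and let attach overnight; pin-transfer compound or vehicle; incubate 1 hr at 37C; add Mito-MPS dye for 30 min; read two-channel fluorescence for monomer and aggregate forms.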

[15] = qHTS assay for small molecule antagonists of the retinoid-related orphan receptor gamma (ROR-gamma) signaling pathway - cell viability counter screen (AID 720652; active = well fitted curve in the direction sought with a large enough effect in the repeat runs; inconclusive = weak or mixed curves; inactive = no such curve, though single readings can be large; an effect the other way counts as inactive or inconclusive;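 also: compound exposure lasted 16 hr before ATP read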; also: potency is read from the fitted curve at half-maximal effect)
In short: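 Cytotoxicity is quantified via intracellular ATP (CellTiter-Glo luminescence) in doxycycline-induced CHO ROR response element-luciferase reporter cells treated with compound for 16 hr at 37 C, 5% CO2.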

[16] = target: Estrogen receptor (Homo sapiens) (UniProt P03372); assay: qHTS assay for small molecule antagonists of estrogen receptor alpha signaling (AID 588513; active = well fitted curve in the direction sought with a large enough effect in the signal ratio, with a control signal flat, not every such curve was filed as active; inconclusive = small, poorly fitted or top-dose-only effect, or effect the other way, or a change in a side signal; inactive = no such curve, though single readings can be large or run the other way; the % refers to the signal ratio; also: potency is read from the fitted curve at half-maximal effect)
In short: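 Antagonist-mode qHTS in ER-alpha-UAS-bla HEK 293 cells: compound titration, 0.5nM estradiol for 18 h, CCF4 fluorescence, Hill-derived IC50.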

[17] = target: Peroxisome proliferator-activated receptor delta (Homo sapiens) (UniProt Q03181); assay: qHTS assay for small molecule agonists of peroxisome proliferator-activated receptor delta signaling (AID 588534; calls by dose curve;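 also: 0% = DMSO basal wells and 100% = positive control agonist at 10 µM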)
In short: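 Reporter cells were plated and held 5 hrs at 37 C before compounds were added. After 18 hrs at 37 C, CCF4 dye was loaded for 2 hrs at RT and fluorescence measured.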

[18] = qHTS assay for small molecule agonists of the antioxidant response element (ARE) signaling pathway (AID 651741; active = well fitted activation curve with a large enough effect in the signal ratio; inconclusive = small, poorly fitted or top-dose-only effect, or effect the other way, or a change in a side signal; the % refers to the signal ratio; also: potency is read from the fitted curve at half-maximal effect)
In short: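 ARE-bla HepG2 cells (beta-lactamase reporter under ARE control) were plated at 2,000 cells/well, preincubated 5 h at 37 C/5% CO2, then treated with DMSO-dissolved compounds for 16 h at 37 C; LiveBLAzer B/G FRET substrate added, fluorescence read after 2 h at room temperature.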

[19] = target: Cytochrome P450 1A2 (Homo sapiens) (UniProt P05177); assay: p450-cyp1a2 (AID 410; calls by dose curve;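 also: -100% = full effect of reference inhibitor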)
In short: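 Inhibition was calculated relative to 57 uM furafylline (full inhibition). The reaction used human CYP1A2 at 20nM with Luciferin-ME at its Km, 100uM, driven by an NADPH-regenerating system for 60 min at room temperature.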

[20] = target: Cytochrome P450 3A4 (Homo sapiens) (UniProt P08684); assay: qHTS Assay for Activators of Cytochrome P450 3A4 (AID 885); also: nearly all actives have a fitted effect of over 65% in size
In short: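 Steps: enzyme/substrate mix dispensed; compound added, 10 min RT; NADPH regeneration solution added, 60 min RT; luciferin detection buffer stops reaction; 20 min later luminescence measured.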

Sequence of Estrogen receptor (Homo sapiens) (P03372 whole entry, looked up): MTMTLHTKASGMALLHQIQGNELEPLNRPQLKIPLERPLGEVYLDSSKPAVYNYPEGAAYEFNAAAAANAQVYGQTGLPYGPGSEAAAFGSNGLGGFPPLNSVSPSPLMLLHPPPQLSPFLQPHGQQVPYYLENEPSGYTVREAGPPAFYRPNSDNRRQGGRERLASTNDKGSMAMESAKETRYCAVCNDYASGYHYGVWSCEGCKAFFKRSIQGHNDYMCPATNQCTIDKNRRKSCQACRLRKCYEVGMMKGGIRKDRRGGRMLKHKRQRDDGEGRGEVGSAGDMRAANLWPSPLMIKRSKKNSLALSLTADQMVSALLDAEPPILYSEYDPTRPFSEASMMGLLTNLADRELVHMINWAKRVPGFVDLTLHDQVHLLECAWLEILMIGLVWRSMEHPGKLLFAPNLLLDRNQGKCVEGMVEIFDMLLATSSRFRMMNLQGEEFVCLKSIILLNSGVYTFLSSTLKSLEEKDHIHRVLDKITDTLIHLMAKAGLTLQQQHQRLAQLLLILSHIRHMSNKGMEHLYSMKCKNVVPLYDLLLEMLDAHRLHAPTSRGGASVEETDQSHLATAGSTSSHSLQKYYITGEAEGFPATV
Sequence of Peroxisome proliferator-activated receptor delta (Homo sapiens) (Q03181 whole entry, looked up): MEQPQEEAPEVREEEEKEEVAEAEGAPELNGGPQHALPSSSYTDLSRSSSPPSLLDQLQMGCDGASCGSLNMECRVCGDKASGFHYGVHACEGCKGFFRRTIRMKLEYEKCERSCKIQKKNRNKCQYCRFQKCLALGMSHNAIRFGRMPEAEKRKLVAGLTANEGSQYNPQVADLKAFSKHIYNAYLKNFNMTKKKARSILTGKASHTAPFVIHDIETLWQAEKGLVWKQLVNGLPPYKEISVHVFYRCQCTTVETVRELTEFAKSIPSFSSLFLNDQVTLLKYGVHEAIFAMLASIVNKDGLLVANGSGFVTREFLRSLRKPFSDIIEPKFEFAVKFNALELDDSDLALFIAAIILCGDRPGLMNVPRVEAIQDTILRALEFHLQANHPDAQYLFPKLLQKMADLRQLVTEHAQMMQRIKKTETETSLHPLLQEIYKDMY
Sequence of Cytochrome P450 3A4 (Homo sapiens) (P08684 whole entry, looked up): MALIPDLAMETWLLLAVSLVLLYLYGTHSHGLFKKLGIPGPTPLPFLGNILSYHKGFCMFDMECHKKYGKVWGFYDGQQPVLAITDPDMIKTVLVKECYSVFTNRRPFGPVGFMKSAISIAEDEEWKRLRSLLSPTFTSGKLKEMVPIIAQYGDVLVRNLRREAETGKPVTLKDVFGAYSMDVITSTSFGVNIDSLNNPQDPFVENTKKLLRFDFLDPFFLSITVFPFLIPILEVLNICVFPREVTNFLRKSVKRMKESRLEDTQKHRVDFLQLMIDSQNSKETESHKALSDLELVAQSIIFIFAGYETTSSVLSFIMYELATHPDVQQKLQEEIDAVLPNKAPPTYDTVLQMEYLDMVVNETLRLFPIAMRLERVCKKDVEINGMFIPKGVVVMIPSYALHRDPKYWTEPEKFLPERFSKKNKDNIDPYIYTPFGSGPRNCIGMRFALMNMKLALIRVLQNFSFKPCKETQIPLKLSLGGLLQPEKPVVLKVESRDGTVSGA
Sequence of Voltage-gated inwardly rectifying potassium channel KCNH2 (Homo sapiens) (Q12809 whole entry, looked up): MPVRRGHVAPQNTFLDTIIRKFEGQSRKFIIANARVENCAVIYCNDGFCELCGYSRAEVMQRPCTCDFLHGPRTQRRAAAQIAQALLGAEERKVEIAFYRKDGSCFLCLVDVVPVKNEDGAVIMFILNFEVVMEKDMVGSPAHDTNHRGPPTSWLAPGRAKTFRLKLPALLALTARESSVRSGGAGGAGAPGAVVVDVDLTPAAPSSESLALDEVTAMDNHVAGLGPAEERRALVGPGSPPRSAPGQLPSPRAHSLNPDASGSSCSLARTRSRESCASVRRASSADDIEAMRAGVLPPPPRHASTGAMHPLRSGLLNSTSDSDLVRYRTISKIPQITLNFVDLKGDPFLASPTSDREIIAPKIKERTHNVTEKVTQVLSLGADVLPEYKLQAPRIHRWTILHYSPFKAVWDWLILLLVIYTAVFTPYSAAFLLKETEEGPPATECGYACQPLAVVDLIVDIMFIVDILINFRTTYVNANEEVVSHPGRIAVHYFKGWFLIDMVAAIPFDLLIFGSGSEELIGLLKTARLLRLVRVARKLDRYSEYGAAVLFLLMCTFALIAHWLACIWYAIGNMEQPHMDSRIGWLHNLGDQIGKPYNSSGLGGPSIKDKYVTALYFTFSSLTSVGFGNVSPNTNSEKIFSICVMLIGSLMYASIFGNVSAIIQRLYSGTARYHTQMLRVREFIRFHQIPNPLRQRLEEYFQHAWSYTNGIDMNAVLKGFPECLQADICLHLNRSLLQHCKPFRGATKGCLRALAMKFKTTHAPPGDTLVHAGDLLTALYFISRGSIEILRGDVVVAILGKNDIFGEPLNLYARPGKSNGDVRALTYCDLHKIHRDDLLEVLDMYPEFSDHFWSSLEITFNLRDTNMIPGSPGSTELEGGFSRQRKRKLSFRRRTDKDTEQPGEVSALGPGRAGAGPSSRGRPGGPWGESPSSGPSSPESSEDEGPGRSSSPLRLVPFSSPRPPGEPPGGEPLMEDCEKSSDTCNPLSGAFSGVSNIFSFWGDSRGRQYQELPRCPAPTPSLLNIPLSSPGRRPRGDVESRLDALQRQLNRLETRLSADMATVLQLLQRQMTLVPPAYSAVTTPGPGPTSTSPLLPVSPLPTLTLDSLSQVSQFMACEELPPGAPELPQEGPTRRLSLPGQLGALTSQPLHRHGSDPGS
Sequence of Cytochrome P450 1A2 (Homo sapiens) (P05177 whole entry, looked up): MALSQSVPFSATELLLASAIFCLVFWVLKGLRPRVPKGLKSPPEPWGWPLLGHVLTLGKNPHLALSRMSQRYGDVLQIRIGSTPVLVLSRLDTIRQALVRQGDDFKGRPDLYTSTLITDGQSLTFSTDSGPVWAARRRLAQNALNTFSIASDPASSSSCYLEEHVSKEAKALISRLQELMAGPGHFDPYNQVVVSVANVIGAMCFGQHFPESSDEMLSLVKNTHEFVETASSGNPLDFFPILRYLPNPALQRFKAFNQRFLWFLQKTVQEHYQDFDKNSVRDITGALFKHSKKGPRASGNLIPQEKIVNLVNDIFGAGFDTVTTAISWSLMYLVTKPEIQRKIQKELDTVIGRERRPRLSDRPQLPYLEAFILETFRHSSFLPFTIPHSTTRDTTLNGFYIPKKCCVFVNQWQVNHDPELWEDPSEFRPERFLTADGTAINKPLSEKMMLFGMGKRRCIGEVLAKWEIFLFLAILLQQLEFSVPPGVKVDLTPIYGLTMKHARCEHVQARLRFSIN

N#CSCSC#N
caspase-3 activation [1]: -3.87% | Potency [2]: 25.1 µM (active) | Potency [3]: 39.8 µM (active) | Potency [4]: 10 µM (active) | Potency [5]: 6.31 µM (active) | Potency [6]: 6.31 µM (active) | Potency [7]: 10 µM (active) | Potency [8]: 12.6 µM (active) | Potency [9]: 7.94 µM (active) | Potency [10]: 5.01 µM (active) | Potency [11]: 3.98 µM (active) | Potency [12]: 31.6 µM (active) | Potency [13]: 25.1 µM (active) | Potency [14]: inactive | Potency [15]: 9.44 µM (active)

COP(=O)(OC)O/C(=C\Cl)c1cc(Cl)c(Cl)cc1Cl
caspase-3 activation [1]: 2.54% | Potency [2]: inactive | Potency [3]: inactive | Potency [4]: inactive | Potency [7]: inactive | Potency [8]: inactive | Potency [16]: inactive | outcome [17]: inactive | Potency [12]: inactive | Potency [18]: 37.6 µM (active) | activation [13]: -0.853% | Potency [15]: inactive

CC[C@@H]1CN2CC[C@@H]1C[C@H]2[C@@H](O)c1ccnc2ccc(OC)cc12
Potency [19]: inactive

CN(C)c1ccc(N=O)cc1
caspase-3 activation [1]: -1.57% | Potency [3]: 10 µM (active) | Potency [4]: 3.16 µM (active) | Potency [5]: 0.794 µM (active) | Potency [6]: 1.58 µM (active) | Potency [7]: 2.51 µM (active) | Potency [8]: 2 µM (active) | Potency [9]: 2.51 µM (active) | Potency [10]: 0.631 µM (active) | Potency [11]: 0.501 µM (active) | Potency [16]: 22.4 µM [inconclusive] (active) | Potency [12]: inactive | Potency [18]: 13.3 µM (active) | activation [13]: -1.31%

CC(=O)[O-].CC(=O)[O-].O.O.[Cd+2]
caspase-3 activation [1]: 0.407% | Potency [20]: inactive | Potency [2]: inactive | Potency [3]: inactive | Potency [4]: inactive | Potency [14]: inactive | Potency [15]: 8.41 µM (active)

[Cd+2].[Cl-].[Cl-]
caspase-3 activation [1]: -2.46% | Potency [20]: inactive | Potency [2]: inactive | Potency [4]: inactive | Potency [10]: 39.8 µM (active) | Potency [16]: 44.7 µM [inconclusive] (active) | activation [13]: -8.9% | Potency [15]: 21.1 µM (active)

O=[N+]([O-])C(Br)Br
Potency [2]: inactive | Potency [3]: inactive | Potency [4]: inactive | Potency [5]: 25.1 µM (active) | Potency [6]: 12.6 µM (active) | Potency [7]: 10 µM (active) | Potency [8]: 20 µM (active) | Potency [9]: 15.8 µM (active) | Potency [10]: 12.6 µM (active) | Potency [11]: 7.94 µM (active) | outcome [17]: inactive | Potency [12]: 50.1 µM (active) | Potency [18]: 47.3 µM (active) | activation [13]: 12.3% | Potency [14]: inactive | Potency [15]: 18.8 µM (active)

C[N+]1(C)CCO[C@@](O)(c2ccc(-c3ccc([C@]4(O)C[N+](C)(C)CCO4)cc3)cc2)C1
Potency [20]: inactive

ClC1=C(Cl)C2(Cl)C3C(Cl)C(Cl)CC3C1(Cl)C2(Cl)Cl (centres undefined)
Potency [20]: inactive | Potency [2]: inactive | Potency [6]: inactive | Potency [9]: inactive | outcome [17]: inactive | Potency [12]: 35.5 µM (active) | Potency [18]: 66.8 µM (active) | activation [13]: 0.792% | Potency [15]: 66.8 µM (active)

C(=NC1CCCCC1)=NC1CCCCC1
caspase-3 activation [1]: 91.9% (active) | Potency [2]: inactive | Potency [3]: inactive | Potency [16]: inactive | outcome [17]: inactive | Potency [18]: 24.3 µM (active) | activation [13]: 5% | Potency [14]: inactive

CCCCCCCCCCCCCC(=O)O[C@H]1[C@@H](C)[C@@]2(O)[C@@H](C=C(CO)C[C@]3(O)C(=O)C(C)=C[C@@H]23)C2C(C)(C)[C@]21OC(C)=O (some centres undefined)
Potency [20]: inactive

C[C@H]1CCCC=CC2C[C@H](O)C[C@@H]2[C@H](O)/C=C\C(=O)O1 (some centres undefined)
Potency [20]: inactive

COC[C@H]1OC(=O)c2coc3c2[C@@]1(C)C1=C(C3=O)[C@H]2CCC(=O)[C@@]2(C)C[C@H]1OC(C)=O
Potency [20]: inactive
